Assay outcomes: PubChem, several laboratories
Cardio protect – cardioprotection against H2O2-induced cell death, primary screen, uHTS, H9c2 cells, ATPLite luminescence | H9c2 cardiomyocytes, H2O2 injury protection, 2 h | protection from H2O2 cell death, % at 20 µM | 360,000 tested, 0.63% active;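 active = compounds giving at least 50% protection of heart cells from peroxide-induced death in the single-dose screen, raw or plate-pattern-corrected value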;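 also: 0% = DMSO wells with peroxide and 100% = DMSO wells without peroxide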
Calb FLC – C. albicans growth inhibition with fluconazole, primary screen, CaCi-2 strain, Alamar Blue fluorescence; C. albicans CaCi-2 (fluconazole-resistant clinical isolate) + fluconazole, 48 h; growth inhibition, % (concentration not given with the values); 300,000 tested, 0.57% active;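 active = growth inhibition above about 58% in most replicates, limit read from the data, passing the limit was not always enough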;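 also: all wells also contain fluconazole at 8 µg/ml as a sub-toxic cotreatment; 0% = median of DMSO wells and 100% = median of geldanamycin control wells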
PHOSPHO1 inh – PubChem AID 1565 | Phosphoethanolamine/phosphocholine phosphatase (Homo sapiens), Q8TCT1 | recombinant PHOSPHO1, absorbance phosphatase assay | inhibition, % at 13.3 µM | 290,000 tested, 1.1% active; in the data active = inhibition above about 60%
Target sequence (Q8TCT1 whole entry, looked up): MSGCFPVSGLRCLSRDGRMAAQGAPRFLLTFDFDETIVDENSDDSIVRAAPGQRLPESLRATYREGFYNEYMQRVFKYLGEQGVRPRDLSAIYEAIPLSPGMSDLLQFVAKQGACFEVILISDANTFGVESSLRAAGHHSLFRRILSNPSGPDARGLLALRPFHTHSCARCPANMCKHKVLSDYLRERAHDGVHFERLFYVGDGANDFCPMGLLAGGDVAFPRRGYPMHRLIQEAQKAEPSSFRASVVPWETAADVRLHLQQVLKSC
Efflux pump mplx – inhibitors of Candida efflux pumps in yeast, primary screen, S. cerevisiae, Nile Red, multiplex; 330,000 tested, 0.44% active; AID 485275, 2010; S. cerevisiae Candida pump triplex; inhibition, % at 10 µM;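 active = plate passing quality check with inhibition over a set limit, or well fluorescence over plate mean plus 4 SD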;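 also: Nile Red retained in pooled yeast measured as flow cytometry median fluorescence; 0% = buffer negative control and 100% = Enniatin B positive control; higher means more Nile Red kept so more efflux inhibition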
Cl transport mod – KCC2 cotransporter modulators, thallium flux, primary screen, cell-based, HEK293 KCC2, FluoZin-2 fluorescence, MLSMR; 190,000 tested, 2.2% active; KCC2 cells, thallium flux FluoZin-2 fluorescence; AID 1456, 2008; B-score of Tl+ flux slope (higher = more flux/activation; lower = inhibition) at 10 µM; Solute carrier family 12 member 5 (Homo sapiens), Q9H2X9;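 active = thallium flux slope and its plate-corrected score both differing from the plate sample mean at a set confidence after two filtering rounds, in either direction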;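 also: slope of fluorescence scaled to starting intensity during 10 to 20 s after thallium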
* = called active by the depositor. A selection: hits, their analogues and other compounds. The true share with any hit is near 3.3%.

For NS(=O)(=O)c1ccc(Oc2ccc(S(N)(=O)=O)cc2)cc1 the results were Cardio protect -8, Calb FLC -3, PHOSPHO1 inh 62*, Efflux pump mplx 0 and Cl transport mod 1.2.
For CC(=O)NC(=S)Nc1ccccc1N1CCCCC1 the results were Cardio protect -12, Calb FLC 58, PHOSPHO1 inh 19, Efflux pump mplx 0 and Cl transport mod 2.
Screening O=C1/C(=C/c2ccco2)SC(=S)N1c1cccnc1 returned Cardio protect 1, Calb FLC 7, PHOSPHO1 inh 61* and Cl transport mod 0.014.
`CCn1c(SCC(=O)Nc2ccc(C(C)=O)cc2)nc2nc3c(cc2c1=O)CCCC3` gave Cardio protect -3, Calb FLC -2, PHOSPHO1 inh 12 and Efflux pump mplx 0.
Cc1ccc(C)c(CC(=O)N2CCCC(c3cc(C(=O)NCc4cccnc4)no3)C2)c1 (configuration not stated) was read as Cardio protect -4.
For COCc1cc(C)nc(OCC(=O)N/N=C/c2ccc(O)cc2O)c1C#N the results were Cardio protect 52*, Calb FLC -36, PHOSPHO1 inh -5, Efflux pump mplx 0 and Cl transport mod -0.7.
Screening CCN(CC)c1nc2c(c(=O)n(C)c(=O)n2C)n1CC(=O)c1ccccc1 returned Cardio protect 4, Calb FLC -6, PHOSPHO1 inh 24, Efflux pump mplx 0 and Cl transport mod -0.9.
`CC(C)Cn1c(N)c(C(=O)COC(=O)C2Cc3ccccc3CN2S(C)(=O)=O)c(=O)n(C)c1=O` (configuration not stated) gave Cardio protect -12 and Efflux pump mplx 0.
For Cc1ccc(NC(=O)/C(=C\c2ccc([N+](=O)[O-])cc2)NC(=O)c2ccccc2)cc1 the results were Cardio protect -3, Calb FLC 14, PHOSPHO1 inh 11, Efflux pump mplx 0 and Cl transport mod -0.81.
`CCOc1ccc2[nH]c(C(=O)N/N=C/c3ccccc3OC)cc2c1` gave Cardio protect 22, Calb FLC 2, PHOSPHO1 inh 36 and Efflux pump mplx -1.
`Cc1ccsc1C(=O)OCc1cc(=O)n2ccsc2n1` gave Cardio protect 31 and Efflux pump mplx 0.
For Cc1ccc(S(=O)(=O)NCc2ccccc2)cc1C(=O)N1CCN(S(=O)(=O)c2ccccc2F)CC1 the results were Cardio protect 8.
`CC1(C)CC(N2CCN(c3ccccc3)CC2)=CC(=[N+]2CCCC2)C1` gave Cardio protect -17, Calb FLC 94*, PHOSPHO1 inh 86*, Efflux pump mplx 0 and Cl transport mod -2.
Screening Cc1ccccc1-n1c(SCC(=O)c2c(N)n(C3CC3)c(=O)[nH]c2=O)nnc1N1CCOCC1 returned Cardio protect 8 and Efflux pump mplx 0.
Screening COc1ccc(C2CC(=O)C=C(NCc3ccccc3)C2)cc1 (configuration not stated) returned Cardio protect -5, Calb FLC -22, PHOSPHO1 inh 27, Efflux pump mplx 0 and Cl transport mod -2.8.
Screening O=C(O)/C=C\c1ccccc1Oc1cccc(Cl)c1 returned Cardio protect 3, Calb FLC -7, PHOSPHO1 inh -21, Efflux pump mplx 0 and Cl transport mod -2.6.
For COc1ccc(-c2nnc(SCC(=O)Nc3cc(C)on3)n2N)cc1OC the results were Cardio protect -2, Calb FLC -10, PHOSPHO1 inh 75*, Efflux pump mplx 0 and Cl transport mod 0.91.
COc1cc(OC)c(C(=O)OCC(=O)Nc2ccccc2Cl)cc1OC was read as Cardio protect 4, Calb FLC 5, PHOSPHO1 inh 28 and Efflux pump mplx 0.
`CCc1c(C)nc(SCC(=O)N2CCCCC2CC)[nH]c1=O` (configuration not stated) gave Cardio protect 14, Calb FLC -5, PHOSPHO1 inh 33, Efflux pump mplx 0 and Cl transport mod -1.5.
For COC(=O)C(NNc1ccccc1)(NC(=O)c1cccc(F)c1)C(F)(F)F (configuration not stated) the results were Cardio protect 6, Calb FLC -8, PHOSPHO1 inh 99*, Efflux pump mplx 0 and Cl transport mod -0.0039.
For O=C(CS(=O)(=O)c1ccc(Cl)cc1)Nc1nnc(-c2cccs2)o1 the results were Cardio protect 10, Calb FLC -2, PHOSPHO1 inh 7 and Efflux pump mplx 0.
Screening CCCCNC(=O)c1sc(=S)n2c1[nH]c(=O)c1ccc(C(=O)NCCc3ccc(OC)c(OC)c3)cc12 returned Cardio protect 15, Calb FLC -4, PHOSPHO1 inh 44 and Efflux pump mplx 0.
`Cc1cc(SCC(=O)NC2CCCC2)nc2ccccc12` gave Cardio protect -4, Calb FLC -35, PHOSPHO1 inh 16 and Efflux pump mplx 1.
C=C(C)CNC(=S)N/N=C(\C)c1ccc(Cl)s1 was read as Cardio protect -8, Calb FLC -4, PHOSPHO1 inh 14, Efflux pump mplx 0 and Cl transport mod 13*.
`O=C(CCl)N1c2ccccc2CCc2ccccc21` gave Cardio protect 0, Calb FLC 84*, PHOSPHO1 inh 14 and Efflux pump mplx 0.
Screening CCn1ccc(C(=O)NCCCN2CCCC2=O)n1 returned Cardio protect 0, Calb FLC 1, PHOSPHO1 inh 65* and Efflux pump mplx 0.
Screening NC(=O)c1sc2nc(-c3ccccc3)ccc2c1N returned Cardio protect 0, Calb FLC 45, PHOSPHO1 inh 14 and Efflux pump mplx 0.
CCN(CC)CCn1c(=S)[nH]c2cc(Cl)ccc2c1=O was read as Cardio protect 9, Calb FLC 6, PHOSPHO1 inh 94*, Efflux pump mplx -1 and Cl transport mod 25*.
For O=C(O)CCC(=O)N1CCc2cc(S(=O)(=O)NCc3ccc(Cl)cc3)ccc21 the results were Cardio protect 3, Calb FLC -5, PHOSPHO1 inh 37 and Efflux pump mplx 0.
Screening CCc1nnc2n1N=C(c1ccc(-c3cc(Cl)ccc3Cl)o1)CS2 returned Cardio protect -21, Calb FLC 27, PHOSPHO1 inh 90*, Efflux pump mplx 0 and Cl transport mod 0.12.
CC(=O)c1sc(N2CCOCC2)nc1-c1ccccc1 was read as Cardio protect 8, Calb FLC 22, PHOSPHO1 inh -6, Efflux pump mplx 0 and Cl transport mod -0.25.
For CC(Oc1ccc(Cl)cc1)C(=O)NNC(=S)NC(=O)c1ccco1 (configuration not stated) the results were Cardio protect 9, Calb FLC inconclusive, PHOSPHO1 inh 31, Efflux pump mplx 0 and Cl transport mod 26*.
`S=c1[nH]ncn1/N=C/c1ccccc1` gave Cardio protect -1, Calb FLC -25, PHOSPHO1 inh 89* and Efflux pump mplx 0.
